Source: PubChem BioAssay (NCATS)
Results filed as inconclusive are left out. Active and inactive are the calls of the source. The call rests on the fitted dose curve; in most records, active means well fitted inhibition curve with a large enough effect; inconclusive means small, poorly fitted or top-dose-only effect; inactive means flat fitted curve, though single readings scatter.

How the values were obtained:
Assay in all cases: qHTS profiling for inhibitors of Plasmodium falciparum proliferation (AID 504749); further: nearly all actives have a fitted effect of over 60% in size
Details in all cases: P. falciparum in erythrocytes, SYBR Green DNA, 72 h; series mostly up to 28.7 µM
3D7 = test system: 3D7
Procedure, shortened: (§1)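 Readout was DNA-dye fluorescence from lysed cultures, ex 485/em 535 nm. Parasitized red cells had grown 72 h with compound; data scaled between 0.29 uM artemisinin and DMSO wells and corrected using vehicle-only plates.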

AA1029 = test system: AA1029
Procedure, shortened: as §1

AS120 = test system: AS120
Procedure, shortened: as §1

ATS189 = test system: ATS189
Procedure, shortened: as §1

ATS95 = test system: ATS95
Procedure, shortened: as §1

C2A = test system: C2A
Procedure, shortened: as §1

CP185 = test system: CP185
Procedure, shortened: as §1

CP191 = test system: CP191
Procedure, shortened: as §1

CP192 = test system: CP192
Procedure, shortened: as §1

7G8 = test system: 7G8
Procedure, shortened: as §1

Measured: Potency
Potency means the concentration at half of the fitted maximal effect.

CC(C)(C)CC(C)(C)c1ccc(OCCO)cc1
not listed: 7G8
inactive: all other assays above

NC(=O)Oc1ccc(Cc2ccccc2)cc1
not listed: 7G8
inactive: all other assays above

O=P(O)(O)OP(=O)(O)O
active: 7G8 10 µM
not listed: AA1029 | AS120 | ATS189
inactive: all other assays above

N[C@@H](Cc1cc(I)c(Oc2ccc(O)c(I)c2)c(I)c1)C(=O)O
inactive: 3D7 | C2A | CP185 | CP192
active: 7G8 12.6 µM

CN(C)CCC=C1c2ccccc2C(C)(C)c2ccccc21
active: 7G8 7.94 µM
inactive: 3D7 | ATS189 | CP192

O=C(OCc1ccccc1)c1ccc(O)cc1
not listed: 7G8
inactive: all other assays above

CCOC(=O)C1=C(COCCN)NC(C)=C(C(=O)OC)C1c1ccccc1Cl (stereo not drawn)
active: 7G8 11.2 µM
not listed: ATS189
inactive: all other assays above

CC(CN(C)C)CN1c2ccccc2Sc2ccc(C(F)(F)F)cc21 (stereo not drawn)
active: 7G8 10 µM | AS120 11.2 µM | CP191 8.91 µM
inactive: 3D7 | CP192

CCSc1ccc2c(c1)N(CCCN1CCN(C)CC1)c1ccccc1S2
not listed: 7G8
inactive: all other assays above

CN(C)c1ccc(C(=C2C=CC(=[N+](C)C)C=C2)c2c(O)c(S(=O)(=O)[O-])cc3cc(S(=O)(=O)O)ccc23)cc1
not listed: 7G8
inactive: all other assays above

CO/N=C(/C(=O)N[C@@H]1C(=O)N2C(C(=O)O)=C(COC(N)=O)CS[C@H]12)c1ccco1
not listed: 7G8
inactive: all other assays above

CCN(CC)CCOC(=O)c1cccnc1
not listed: ATS95 | CP191
inactive: all other assays above

O=[N+]([O-])c1c(Cl)cccc1-c1c[nH]cc1Cl
not listed: 7G8
inactive: all other assays above

CCC(=O)c1ccc2c(c1)N(CCCN1CCN(CCO)CC1)c1ccccc1S2
active: 3D7 10 µM | 7G8 11.2 µM | AA1029 12.6 µM | AS120 12.6 µM | ATS189 12.6 µM | CP191 5.62 µM

CCCCC/C=C\C/C=C\C/C=C\CCCCC(=O)O
not listed: 7G8
inactive: all other assays above

O=C1CCC(c2ccccc2)(C2CCN(Cc3ccccc3)CC2)C(=O)N1 (stereo not drawn)
not listed: 7G8
inactive: all other assays above

C/C=C/C=C/C(=O)O
not listed: ATS95
inactive: all other assays above

N#Cc1ccc2c(c1)N(CCCN1CCC(O)CC1)c1ccccc1S2
inactive: 3D7 | C2A | CP192
active: 7G8 12.6 µM | AA1029 11.2 µM

C=CCCCCCCCCC(=O)OC
not listed: 7G8
inactive: all other assays above

C=CC[N+]1([C@H]2C[C@H]3[C@@H]4CC[C@H]5C[C@H](O)[C@@H](N6CCOCC6)C[C@]5(C)[C@H]4CC[C@]3(C)[C@H]2OC(C)=O)CCCC1
inactive: 3D7
active: AA1029 11.2 µM

Cc1cccc(C)c1NC(=O)NC1=CCCN1C
not listed: AS120
inactive: all other assays above

CN(C)CCCSc1ccccc1NC(=O)/C=C/c1ccccc1
not listed: AA1029
inactive: all other assays above

NC(=O)[C@@H]1CCCN1C(=O)[C@H](Cc1cnc[nH]1)NC(=O)[C@@H]1CCC(=O)N1
not listed: 7G8
inactive: all other assays above

O=C(O)CCC/C=C\C[C@@H]1[C@@H](/C=C/[C@@H](O)COc2cccc(Cl)c2)[C@H](O)C[C@@H]1O
not listed: 7G8
inactive: all other assays above

Oc1ccc(Cl)c2c1CCC2
not listed: 7G8
inactive: all other assays above

O=C(O[C@H]1CN2CCC1CC2)N1CCc2ccccc2[C@@H]1c1ccccc1
active: 7G8 5.62 µM
not listed: AA1029 | C2A | CP191
inactive: all other assays above

Cc1cc(C)c(NC(=O)C[C@H](CC(=O)O)c2cccc3ccccc23)c(C(=O)N2CCC3(CCCC3)CC2)c1
not listed: 7G8
inactive: all other assays above

CC(=O)Nc1ccc(NC(=S)NC(=O)c2ccc(C(C)(C)C)cc2)cc1
active: 3D7 11.2 µM | 7G8 8.91 µM
not listed: AA1029 | ATS95
inactive: all other assays above

CN1CCCC(CN2c3ccccc3Sc3ccccc32)C1 (stereo not drawn)
active: 7G8 11.2 µM | AA1029 10 µM | AS120 12.6 µM
inactive: 3D7 | CP192

CC(=O)Nc1c(I)c(C(=O)O)c(I)c(N(C)C(C)=O)c1I
not listed: AS120
inactive: all other assays above

CC(C)CCCCCCc1ccc(O)cc1
active: 7G8 8.91 µM
not listed: AS120 | ATS189 | ATS95
inactive: all other assays above

CN1C(C(=O)Nc2ccccn2)C(=O)c2sc(Cl)cc2S1(=O)=O (stereo not drawn)
not listed: 7G8
inactive: all other assays above

C[C@]12CCC(=O)C[C@@H]1CC[C@@H]1[C@@H]2CC[C@]2(C)C=CC[C@@H]12
not listed: 7G8
inactive: all other assays above
